# What was measured:
# [1] = molecular target: Protein kinase C gamma type (Homo sapiens) (UniProt P05129); settings: at 1 µM;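 further: each value is an averaged percent inhibition of the enzyme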
# [2] = molecular target: T1, Protein kinase C iota type (Homo sapiens) (UniProt P41743); settings: at 0.1 µM
# T1 sequence (whole entry): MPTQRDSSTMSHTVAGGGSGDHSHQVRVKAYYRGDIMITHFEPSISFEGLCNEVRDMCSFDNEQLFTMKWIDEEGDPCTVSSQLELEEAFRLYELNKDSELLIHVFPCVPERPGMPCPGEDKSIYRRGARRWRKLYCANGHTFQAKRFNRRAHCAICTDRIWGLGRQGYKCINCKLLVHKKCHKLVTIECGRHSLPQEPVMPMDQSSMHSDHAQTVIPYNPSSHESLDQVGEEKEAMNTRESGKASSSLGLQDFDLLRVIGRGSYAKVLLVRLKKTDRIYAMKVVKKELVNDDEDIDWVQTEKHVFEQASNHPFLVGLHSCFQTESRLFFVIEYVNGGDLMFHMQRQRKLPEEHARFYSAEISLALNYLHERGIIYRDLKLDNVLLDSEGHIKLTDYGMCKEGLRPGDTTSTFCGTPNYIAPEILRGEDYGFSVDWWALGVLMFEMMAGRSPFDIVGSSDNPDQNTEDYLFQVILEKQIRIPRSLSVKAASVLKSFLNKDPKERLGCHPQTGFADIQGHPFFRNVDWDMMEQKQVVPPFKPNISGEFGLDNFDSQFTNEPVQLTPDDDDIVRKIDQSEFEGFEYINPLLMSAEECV
# [3] = molecular target: T1, Protein kinase C iota type (Homo sapiens); settings: at 1 µM
# [4] = molecular target: Protein kinase C theta type (Homo sapiens) (UniProt Q04759); settings: at 0.1 µM
# [5] = molecular target: Protein kinase C theta type (Homo sapiens) (UniProt Q04759); settings: at 1 µM
# [6] = molecular target: Protein kinase C beta type (Homo sapiens) (UniProt P05771); settings: at 0.1 µM
# [7] = molecular target: Protein kinase C beta type (Homo sapiens) (UniProt P05771); settings: at 1 µM
# [8] = molecular target: T2, Serine/threonine-protein kinase D1 (Homo sapiens) (UniProt Q15139); settings: at 0.1 µM
# T2 sequence (whole entry): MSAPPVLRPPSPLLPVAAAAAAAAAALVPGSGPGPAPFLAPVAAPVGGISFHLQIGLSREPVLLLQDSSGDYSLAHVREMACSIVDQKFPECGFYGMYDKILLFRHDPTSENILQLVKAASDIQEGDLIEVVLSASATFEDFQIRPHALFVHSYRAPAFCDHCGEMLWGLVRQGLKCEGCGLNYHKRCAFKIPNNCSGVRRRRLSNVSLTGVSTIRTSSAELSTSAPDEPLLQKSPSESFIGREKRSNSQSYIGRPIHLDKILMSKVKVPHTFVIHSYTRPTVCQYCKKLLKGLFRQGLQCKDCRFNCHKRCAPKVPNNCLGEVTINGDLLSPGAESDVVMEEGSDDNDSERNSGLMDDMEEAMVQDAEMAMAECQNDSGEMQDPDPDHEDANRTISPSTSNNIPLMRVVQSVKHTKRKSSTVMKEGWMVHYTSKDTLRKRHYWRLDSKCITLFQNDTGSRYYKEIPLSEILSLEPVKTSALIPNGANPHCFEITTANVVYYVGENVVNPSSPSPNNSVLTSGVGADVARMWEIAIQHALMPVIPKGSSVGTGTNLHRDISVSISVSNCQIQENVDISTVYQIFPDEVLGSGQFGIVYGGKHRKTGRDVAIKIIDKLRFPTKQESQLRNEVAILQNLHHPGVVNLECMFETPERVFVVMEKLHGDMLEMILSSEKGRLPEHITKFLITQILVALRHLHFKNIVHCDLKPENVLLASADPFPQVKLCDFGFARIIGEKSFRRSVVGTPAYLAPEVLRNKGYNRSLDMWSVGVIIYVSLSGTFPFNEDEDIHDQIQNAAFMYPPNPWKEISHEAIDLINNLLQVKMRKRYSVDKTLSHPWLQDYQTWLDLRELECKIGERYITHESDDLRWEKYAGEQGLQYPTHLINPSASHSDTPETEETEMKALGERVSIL
# [9] = molecular target: T2, Serine/threonine-protein kinase D1 (Homo sapiens); settings: at 1 µM
# [10] = molecular target: T3, Serine/threonine-protein kinase D2 (Homo sapiens) (UniProt Q9BZL6); settings: at 0.1 µM
# T3 sequence (whole entry): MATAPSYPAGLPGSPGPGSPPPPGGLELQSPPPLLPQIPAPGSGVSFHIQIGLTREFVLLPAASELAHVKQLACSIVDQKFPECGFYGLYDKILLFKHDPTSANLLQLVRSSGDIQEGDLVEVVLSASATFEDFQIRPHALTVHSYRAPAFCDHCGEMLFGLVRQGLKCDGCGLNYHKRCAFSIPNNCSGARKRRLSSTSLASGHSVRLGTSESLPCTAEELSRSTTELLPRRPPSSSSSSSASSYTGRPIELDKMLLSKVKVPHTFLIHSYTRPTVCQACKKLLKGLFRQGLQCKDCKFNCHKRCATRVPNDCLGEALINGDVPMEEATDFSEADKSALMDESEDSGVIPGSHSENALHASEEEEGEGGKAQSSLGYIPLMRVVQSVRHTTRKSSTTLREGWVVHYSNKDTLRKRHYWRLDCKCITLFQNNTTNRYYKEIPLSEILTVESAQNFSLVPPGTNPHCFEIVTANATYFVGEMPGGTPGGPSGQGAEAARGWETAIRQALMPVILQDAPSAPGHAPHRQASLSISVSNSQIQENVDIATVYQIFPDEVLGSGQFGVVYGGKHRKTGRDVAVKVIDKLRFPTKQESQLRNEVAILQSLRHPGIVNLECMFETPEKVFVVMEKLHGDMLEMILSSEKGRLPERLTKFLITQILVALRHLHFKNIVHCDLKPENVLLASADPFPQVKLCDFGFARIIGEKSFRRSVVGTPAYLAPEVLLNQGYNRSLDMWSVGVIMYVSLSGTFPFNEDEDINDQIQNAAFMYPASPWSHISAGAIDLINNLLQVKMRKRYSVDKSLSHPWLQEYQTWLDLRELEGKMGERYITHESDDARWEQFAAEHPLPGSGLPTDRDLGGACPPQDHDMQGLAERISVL
# [11] = molecular target: T3, Serine/threonine-protein kinase D2 (Homo sapiens); settings: at 1 µM
# [12] = molecular target: T4, Serine/threonine-protein kinase D3 (Homo sapiens) (UniProt O94806); settings: at 0.1 µM
# T4 sequence (whole entry): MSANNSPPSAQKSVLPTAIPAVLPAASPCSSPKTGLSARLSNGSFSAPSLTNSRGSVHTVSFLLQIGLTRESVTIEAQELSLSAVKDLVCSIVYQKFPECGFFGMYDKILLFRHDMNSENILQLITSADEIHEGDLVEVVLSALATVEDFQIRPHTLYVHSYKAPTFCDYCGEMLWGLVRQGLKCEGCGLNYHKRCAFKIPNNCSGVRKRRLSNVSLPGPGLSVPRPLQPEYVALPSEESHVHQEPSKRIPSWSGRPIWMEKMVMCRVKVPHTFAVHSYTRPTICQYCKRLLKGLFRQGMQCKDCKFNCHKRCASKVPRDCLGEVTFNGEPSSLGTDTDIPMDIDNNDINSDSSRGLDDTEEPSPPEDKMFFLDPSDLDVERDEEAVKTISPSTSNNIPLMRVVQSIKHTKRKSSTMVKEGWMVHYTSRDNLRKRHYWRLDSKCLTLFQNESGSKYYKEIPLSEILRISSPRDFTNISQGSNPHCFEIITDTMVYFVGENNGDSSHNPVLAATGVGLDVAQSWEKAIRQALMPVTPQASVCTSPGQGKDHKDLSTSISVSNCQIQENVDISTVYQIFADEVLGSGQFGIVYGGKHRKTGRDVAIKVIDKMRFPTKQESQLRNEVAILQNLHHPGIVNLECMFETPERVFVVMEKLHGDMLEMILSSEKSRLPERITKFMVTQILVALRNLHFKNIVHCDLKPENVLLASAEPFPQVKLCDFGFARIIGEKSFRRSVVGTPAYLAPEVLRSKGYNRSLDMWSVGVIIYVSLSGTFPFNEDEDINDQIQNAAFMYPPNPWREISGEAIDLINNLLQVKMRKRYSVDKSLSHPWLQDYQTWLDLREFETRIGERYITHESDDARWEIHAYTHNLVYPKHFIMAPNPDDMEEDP
# [13] = molecular target: T4, Serine/threonine-protein kinase D3 (Homo sapiens); settings: at 1 µM
# [14] = molecular target: T5, cGMP-dependent protein kinase 1 (Homo sapiens) (UniProt Q13976); settings: at 0.1 µM
# T5 sequence (whole entry): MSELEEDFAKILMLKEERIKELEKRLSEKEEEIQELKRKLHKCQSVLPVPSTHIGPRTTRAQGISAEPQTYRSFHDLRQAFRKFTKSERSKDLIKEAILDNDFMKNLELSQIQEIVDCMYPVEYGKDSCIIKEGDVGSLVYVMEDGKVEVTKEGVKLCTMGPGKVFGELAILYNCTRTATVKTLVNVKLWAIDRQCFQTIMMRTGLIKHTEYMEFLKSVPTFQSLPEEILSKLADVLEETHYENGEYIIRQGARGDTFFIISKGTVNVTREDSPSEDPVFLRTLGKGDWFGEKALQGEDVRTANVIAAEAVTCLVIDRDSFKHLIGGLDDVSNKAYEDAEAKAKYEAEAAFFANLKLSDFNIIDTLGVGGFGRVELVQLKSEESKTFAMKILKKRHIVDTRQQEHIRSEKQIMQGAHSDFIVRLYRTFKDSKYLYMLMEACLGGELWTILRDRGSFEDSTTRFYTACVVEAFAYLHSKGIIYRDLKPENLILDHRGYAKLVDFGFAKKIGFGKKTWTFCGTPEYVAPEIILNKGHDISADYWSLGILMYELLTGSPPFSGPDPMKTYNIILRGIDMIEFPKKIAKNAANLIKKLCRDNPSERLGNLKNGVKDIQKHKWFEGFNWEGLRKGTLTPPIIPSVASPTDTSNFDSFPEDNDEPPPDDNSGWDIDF
# [15] = molecular target: T5, cGMP-dependent protein kinase 1 (Homo sapiens); settings: at 1 µM
# [16] = molecular target: T6, cGMP-dependent protein kinase 2 (Homo sapiens) (UniProt Q13237); settings: at 0.1 µM
# T6 sequence (whole entry): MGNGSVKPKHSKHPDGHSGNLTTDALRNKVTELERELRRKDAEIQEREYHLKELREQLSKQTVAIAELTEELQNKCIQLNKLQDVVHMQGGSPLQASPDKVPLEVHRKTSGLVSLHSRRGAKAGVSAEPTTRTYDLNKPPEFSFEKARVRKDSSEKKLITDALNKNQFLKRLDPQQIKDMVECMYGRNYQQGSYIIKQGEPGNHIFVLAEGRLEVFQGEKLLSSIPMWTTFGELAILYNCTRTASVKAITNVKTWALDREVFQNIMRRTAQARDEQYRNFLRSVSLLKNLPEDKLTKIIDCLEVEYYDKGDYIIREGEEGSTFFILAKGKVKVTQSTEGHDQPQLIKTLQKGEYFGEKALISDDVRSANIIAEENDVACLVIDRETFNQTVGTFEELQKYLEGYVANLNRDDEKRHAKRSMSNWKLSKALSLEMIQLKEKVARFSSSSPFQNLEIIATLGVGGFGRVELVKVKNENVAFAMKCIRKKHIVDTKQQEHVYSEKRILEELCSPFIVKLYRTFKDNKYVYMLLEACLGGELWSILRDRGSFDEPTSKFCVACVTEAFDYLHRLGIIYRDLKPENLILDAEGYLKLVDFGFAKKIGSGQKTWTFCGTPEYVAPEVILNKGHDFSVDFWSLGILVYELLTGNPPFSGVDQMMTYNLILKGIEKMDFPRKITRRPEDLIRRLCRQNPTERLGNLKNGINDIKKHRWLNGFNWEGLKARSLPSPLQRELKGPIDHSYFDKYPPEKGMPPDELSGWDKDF
# [17] = molecular target: T6, cGMP-dependent protein kinase 2 (Homo sapiens); settings: at 1 µM
# [18] = molecular target: T7, cAMP-dependent protein kinase catalytic subunit PRKX (Homo sapiens) (UniProt P51817); settings: at 0.1 µM
# T7 sequence (whole entry): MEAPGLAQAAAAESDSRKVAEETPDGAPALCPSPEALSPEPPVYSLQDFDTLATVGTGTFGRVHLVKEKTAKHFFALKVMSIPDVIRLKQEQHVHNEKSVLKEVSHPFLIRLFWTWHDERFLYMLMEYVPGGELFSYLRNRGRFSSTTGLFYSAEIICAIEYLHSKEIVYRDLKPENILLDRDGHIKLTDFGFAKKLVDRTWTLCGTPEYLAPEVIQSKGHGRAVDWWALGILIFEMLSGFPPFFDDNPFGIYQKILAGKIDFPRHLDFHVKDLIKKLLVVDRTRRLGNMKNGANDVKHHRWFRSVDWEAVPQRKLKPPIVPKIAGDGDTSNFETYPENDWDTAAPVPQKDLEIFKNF
# [19] = molecular target: T7, cAMP-dependent protein kinase catalytic subunit PRKX (Homo sapiens); settings: at 1 µM
# [20] = molecular target: Rho-associated protein kinase 1 (Homo sapiens) (UniProt Q13464); settings: at 0.1 µM;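 further: values are mean percent inhibition of ROCK1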
# Sequence of Rho-associated protein kinase 1 (Homo sapiens) (Q13464 2-1354 limits assumed): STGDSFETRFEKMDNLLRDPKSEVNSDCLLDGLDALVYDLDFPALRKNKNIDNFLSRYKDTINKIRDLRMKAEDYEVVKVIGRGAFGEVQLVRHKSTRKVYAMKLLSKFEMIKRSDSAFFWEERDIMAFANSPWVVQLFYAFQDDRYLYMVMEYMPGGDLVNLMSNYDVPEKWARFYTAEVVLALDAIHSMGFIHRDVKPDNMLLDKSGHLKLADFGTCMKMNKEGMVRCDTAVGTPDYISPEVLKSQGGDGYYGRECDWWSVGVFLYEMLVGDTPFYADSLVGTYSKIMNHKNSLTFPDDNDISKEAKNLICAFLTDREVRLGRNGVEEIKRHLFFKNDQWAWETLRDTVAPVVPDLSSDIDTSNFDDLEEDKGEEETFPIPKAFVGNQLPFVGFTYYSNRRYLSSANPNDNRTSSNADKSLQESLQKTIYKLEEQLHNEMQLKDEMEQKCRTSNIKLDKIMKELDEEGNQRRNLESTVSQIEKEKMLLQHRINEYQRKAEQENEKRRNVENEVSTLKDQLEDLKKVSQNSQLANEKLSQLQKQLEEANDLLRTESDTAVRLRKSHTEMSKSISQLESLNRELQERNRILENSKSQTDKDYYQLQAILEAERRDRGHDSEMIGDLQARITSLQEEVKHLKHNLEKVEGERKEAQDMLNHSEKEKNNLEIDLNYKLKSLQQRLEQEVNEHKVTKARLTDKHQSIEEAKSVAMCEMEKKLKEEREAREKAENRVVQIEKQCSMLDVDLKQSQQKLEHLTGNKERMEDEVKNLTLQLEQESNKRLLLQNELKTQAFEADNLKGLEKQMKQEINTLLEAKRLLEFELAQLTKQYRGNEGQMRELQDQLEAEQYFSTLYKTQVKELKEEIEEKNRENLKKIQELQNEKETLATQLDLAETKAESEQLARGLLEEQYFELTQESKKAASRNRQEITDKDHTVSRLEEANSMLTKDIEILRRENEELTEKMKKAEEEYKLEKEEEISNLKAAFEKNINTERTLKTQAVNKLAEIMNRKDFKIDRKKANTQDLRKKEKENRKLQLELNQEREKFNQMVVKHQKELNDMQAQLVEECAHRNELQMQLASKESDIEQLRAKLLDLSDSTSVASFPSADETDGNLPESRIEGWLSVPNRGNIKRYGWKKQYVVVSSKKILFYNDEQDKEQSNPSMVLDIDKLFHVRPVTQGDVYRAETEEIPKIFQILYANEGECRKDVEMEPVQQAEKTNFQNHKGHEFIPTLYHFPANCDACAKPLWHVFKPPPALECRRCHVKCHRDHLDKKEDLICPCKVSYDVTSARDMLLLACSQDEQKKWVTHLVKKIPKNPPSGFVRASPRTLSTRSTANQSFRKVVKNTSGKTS
# Sequence of Protein kinase C beta type (Homo sapiens) (P05771 2-671 limits assumed): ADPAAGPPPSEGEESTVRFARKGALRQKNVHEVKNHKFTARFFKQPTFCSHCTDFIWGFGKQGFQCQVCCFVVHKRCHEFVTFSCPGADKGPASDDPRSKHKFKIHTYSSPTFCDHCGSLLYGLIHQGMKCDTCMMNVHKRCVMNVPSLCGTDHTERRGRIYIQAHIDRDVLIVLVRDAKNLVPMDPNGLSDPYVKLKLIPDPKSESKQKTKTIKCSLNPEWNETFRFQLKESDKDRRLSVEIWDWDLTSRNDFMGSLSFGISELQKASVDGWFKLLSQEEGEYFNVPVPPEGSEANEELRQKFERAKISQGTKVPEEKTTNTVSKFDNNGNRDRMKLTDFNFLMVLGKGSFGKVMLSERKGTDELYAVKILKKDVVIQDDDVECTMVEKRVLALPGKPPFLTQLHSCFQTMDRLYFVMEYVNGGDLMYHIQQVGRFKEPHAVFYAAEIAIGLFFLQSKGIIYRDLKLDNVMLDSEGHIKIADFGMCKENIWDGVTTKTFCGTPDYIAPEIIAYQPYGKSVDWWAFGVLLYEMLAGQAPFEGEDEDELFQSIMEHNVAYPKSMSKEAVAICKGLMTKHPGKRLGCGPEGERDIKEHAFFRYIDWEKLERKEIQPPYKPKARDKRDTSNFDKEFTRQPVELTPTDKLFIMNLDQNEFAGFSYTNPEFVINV
# Sequence of Protein kinase C theta type (Homo sapiens) (Q04759 whole entry, looked up): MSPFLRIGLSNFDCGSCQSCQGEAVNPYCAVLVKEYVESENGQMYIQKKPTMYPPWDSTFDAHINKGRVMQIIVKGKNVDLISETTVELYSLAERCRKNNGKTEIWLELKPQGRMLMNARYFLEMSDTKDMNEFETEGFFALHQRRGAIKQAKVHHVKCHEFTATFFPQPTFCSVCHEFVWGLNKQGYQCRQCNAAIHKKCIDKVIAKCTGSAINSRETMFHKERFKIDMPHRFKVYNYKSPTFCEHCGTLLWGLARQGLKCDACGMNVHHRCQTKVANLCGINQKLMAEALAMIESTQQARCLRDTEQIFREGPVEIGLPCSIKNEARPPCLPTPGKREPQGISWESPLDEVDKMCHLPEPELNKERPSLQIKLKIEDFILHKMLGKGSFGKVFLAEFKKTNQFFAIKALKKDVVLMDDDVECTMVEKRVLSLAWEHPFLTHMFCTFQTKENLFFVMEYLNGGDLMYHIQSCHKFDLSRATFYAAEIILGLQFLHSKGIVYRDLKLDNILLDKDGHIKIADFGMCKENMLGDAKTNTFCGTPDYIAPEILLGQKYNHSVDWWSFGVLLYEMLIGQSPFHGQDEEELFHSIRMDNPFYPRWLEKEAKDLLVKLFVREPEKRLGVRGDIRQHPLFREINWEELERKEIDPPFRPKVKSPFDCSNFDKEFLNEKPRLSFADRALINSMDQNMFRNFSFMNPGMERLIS
SMILES,inhibition [1],inhibition [2],inhibition [3],inhibition [4],inhibition [5],inhibition [6],inhibition [7],inhibition [8],inhibition [9],inhibition [10],inhibition [11],inhibition [12],inhibition [13],inhibition [14],inhibition [15],inhibition [16],inhibition [17],inhibition [18],inhibition [19],inhibition [20]
Cc1ccc2c(c1)/C(=N/Nc1ccc(S(N)(=O)=O)cc1)C(=O)N2,-1.54%,-1.59%,0.19%,-0.6%,-1.65%,0.19%,0.09%,0.96%,1.76%,1.62%,1.97%,0.87%,1.79%,0.26%,0.41%,0.36%,3.82%,-1.58%,-2.35%,0.97%
NS(=O)(=O)c1ccc(-c2cc3ccncc3cc2OCc2ccccc2)cc1,4.49%,0.19%,0.28%,1.18%,2.98%,0.66%,1.74%,2.19%,2.75%,2.47%,4.54%,2.31%,2.51%,0.96%,4.78%,1.8%,3.35%,0.85%,1.52%,0.19%
CCS(=O)(=O)c1ccc(OC)c(Nc2ncc(-c3cccc(OC)c3)o2)c1,3.87%,1.8%,3.38%,1.22%,0.3%,0.6%,2.93%,2.32%,4.41%,2.35%,3.71%,3.28%,3.64%,1.45%,2.34%,0.25%,2.95%,0.28%,-2.35%,0.26%
Cc1cc(O)cc(C)c1/C=C/c1cncc(C(=O)N(C)C)c1,4.07%,0.51%,1.32%,0.96%,0.78%,0.19%,3%,1.61%,2.79%,-2.38%,2.05%,6.37%,3%,2.65%,3.73%,1.74%,3.78%,1.77%,0.5%,0.55%

# From ChEMBL document CHEMBL1961873, “Compounds: GSK PKIS; Assays: Nanosyn kinase panel” (2012)
